This is part of a sample that, as a whole, favours compounds with a hit. Of some 83,000 tested, about 20% had one in any assay.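 Method: cells in 96-well plates; compound added at one concentration; 48 h incubation; percent growth measured; values under 10 scored active.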 Unmarked numbers belong to inactive results. Active and inactive are the calls of the source.

For this assay, the system named is SK-MEL-2 melanoma. The experiment in a line: NCI-60 one-dose screen, 48 h (100 = growth as untreated, 0 = no growth, -100 = all killed). Particulars: 10 µM unless noted. The protocol: Growth inhibition of the SK-MEL-2 human tumor cell line is measured as a screen for anti-cancer activity. Cells are grown in 96 well plates and exposed to the test compound for 48 hours. Compounds are tested at a single concentration, which is 10^-5 M for most compounds. The reported endpoint is percent growth (GI% or GIPRCNT), where numbers from 0 - 100% represent growth inhibition, and numbers from -100% - 0 represent cell death. For example, a value of 40 represents 60% growth inhibition. A value of 0 means no net growth occurred over the course of the experiment. A value of -40 indicates 40% of cells at the beginning of the experiment died by the end of the experiment. A value of -100 means all cells are dead at the end of the experiment.
NCI-60 Human Tumor Cell Lines Screen was performed using the standard one-dose NCI protocol, which is described in more detail at https://dtp.cancer.gov/discovery_development/nci-60/default.htm.
Compounds with GIPRCNT values below 10 were considered active. Activity score was based on GIPRCNT using the following formula: […]
Score is 0 for GIPRCNT values of 100 or above, 50 for GIPRCNT values of 0, and 100 for GIPRCNT values of -100.
For `CC/C(Cc1ccccc1)=C(/c1ccc(O)cc1)c1ccc(OCCN2CCCC2)cc1`, the growth is -52.3% (active).

Turning to `CC(C)(C)n1cc(-c2ccnc(NCCNS(=O)(=O)c3ccccc3)c2)c(-c2cccc(O)c2)n1`, the growth is 68.8%.

As for `CCOC(=O)C(C#N)C1CCCCC1` (stereo not given), the growth is 107%.

Regarding `CC(C)[C@H]1COC(=O)N1[C@@H]1C(=O)N([C@@H](CCC(=O)N2CCN(C3CCCC3)CC2)C(=O)N[C@@H]2CCCc3ccccc32)[C@@H]1/C=C/c1cccc(Br)c1`, the growth was -7.94% (active).

For `CNC(=O)c1cc(Oc2ccc3nc(NC(=O)Nc4ccc(N5CCC(N(C)C)CC5)cc4)sc3c2)ccn1`, the growth was 117%.

In the case of `Nc1c(C(=O)Nc2ccccc2Cl)sc2nc3c(cc12)CCCCCC3`, the growth was 46.2%.

As for `CCCCCCCCCCCCCC(=O)C(C)N` (stereo not given), the growth was 72.5%.

For `COc1ccccc1/C=C(/C(=O)c1ccccc1)c1ccccc1`, the growth is 94.5%.

As for `COc1cc(-c2nc3ccccc3s2)ccc1NC(=O)COc1ccc(Cl)cc1`, the growth was 78.5%.

`COc1cc(-c2cnc3nonc3n2)c(OC)c2c1OCO2`: the growth was 98.1%.

Regarding `Cc1nn(-c2nc3ccccc3[nH]2)c2c1C(c1ccc3c(c1)OCO3)CC(=O)N2` (stereo not given), the growth is 52.9%.

Take `CCCCCCCCSC1=CC(=O)C(OC)=C(OC)C1=O`: the growth was 26.3%.

`O=C1c2cccnc2C(=O)c2c1c(C(=O)OCCN1CCCCC1)c1ccccn21`: the growth was -45.4% (active).

`CC1CN(C(C)C)C(=S)N(c2ccccc2)C1=O` (stereo not given): the growth is 98.5%.

As to `CNc1cc2nc3cc(NC)c(C)cc3cc2cc1C`, the growth was 48.5%.

Turning to `NS(=O)(=O)c1ccc(-n2ncc3c(=O)[nH]c(CN4CCN(c5cc6c(cc5F)c(=O)c(C(=O)O)cn6C5CC5)CC4)nc32)cc1`, the growth was 106%.

`CC(=O)Oc1cc2cnc3c4cc(OC(C)=O)c(OC(C)=O)cc4ccc3c2cc1OC(C)=O`: the growth is 56.3%.

With `CC1(C)CC(C(=O)OCCCCCCCCCCC[P+](c2ccccc2)(c2ccccc2)c2ccccc2)C(C)(C)N1O` (stereo not given), the growth is -45.8% (active).

For `Cc1ccc(/C=C2\Oc3cc(OCC(=O)c4ccc(Cl)cc4)ccc3C2=O)cc1`, the growth is 79.2%.

With `O=C(O)c1c([N+](=O)[O-])cnc2ccccc12`, the growth is 102%.

On to `CN1C2CCC1/C(=C\c1ccc(Cl)cc1)C1=C2[C@@H](c2ccc(Cl)cc2)C(C#N)=C(N)O1` (stereo not given in full), for which the growth was 84.6%.

As to `COc1ccc(C/C(C)=C(\c2ccc(OCCN3CCCCCC3)cc2)c2ccc(OC(=O)C3CCCCC3)cc2)cc1`, the growth is 82.1%.

As for `COc1ccc(C(=O)COc2ccc(/C=C3\Oc4ccc(Cl)cc4C3=O)cc2)cc1`, the growth is 71.1%.

With `COc1ccc(CNc2nccnn2)cc1`, the growth is 108%.

Consider `COc1ccc(/C=N\NC(=O)c2ccncc2)cc1O`, for which the growth is 90.8%.

Turning to `C=CCSc1nnc(-c2ccc(C(C)(C)C)cc2)n1-c1cccc(C(F)(F)F)c1`, the growth was 46.7%.

As to `Cc1cc2cc3cc(C)c(N(C)C)cc3[n+](C)c2cc1N(C)C`, the growth is -22% (active).

As to `CCN(CC)CCC(=O)c1ccc(OC)c2ccccc12`, the growth is 91.7%.

In the case of `COc1ccc(CN2C(=O)/C(=C\c3cc(OC)c(OC)c(OC)c3)c3cc(OC)ccc32)cc1`, the growth is -13.4% (active).

With `COc1ccc2[nH]c(=O)c(/C=C/C(=O)c3ccc(Nc4nccc(-c5ccc6ccccc6c5)n4)cc3)cc2c1`, the growth is 102%.

With `O=C(/C=C\c1ccc2ccccc2n1)c1cc(Cl)ccc1O`, the growth was -9.71% (active).

Take `COc1cccc(/C=C\C(=O)c2ccccc2)c1`: the growth was 105%.

On to `C=C1CC2(OC1=O)C(=O)N(CCCCCCCN1C(=O)C3(CC(=C)C(=O)O3)c3ccccc31)c1ccccc12` (stereo not given), for which the growth is 61.2%.

Consider `CS(CCCCN=C=S)=NC(=O)c1c(F)c(F)c(F)c(F)c1F` (stereo not given), for which the growth was 94.2%.

Regarding `COc1ccc(/C(=C/c2ccc3ccccc3c2)c2nn[nH]n2)cc1OC`, the growth is 40.3%.

Regarding `COc1cccc(NC(=O)c2sc3nc4c(cc3c2N)CN(Cc2ccccc2)CC4)c1`, the growth is 66.8%.

For the compound `CC[C@]12C=CCN3CC[C@@]4(c5ccc(OC)cc5N(C)[C@H]4[C@@](O)(C(=O)OC)[C@@H]1OC(=O)CCC(=O)N[C@@H](Cc1c[nH]c4ccccc14)C(=O)OC)[C@@H]32`, the growth is 54.4%.

As for `CCCCCCCCCCCCCCCC(=O)OCC1OC(n2cnc3c(=S)nc(N)[nH]c32)C(OC(=O)CCCCCCCCCCCCCCC)C1OC(=O)CCCCCCCCCCCCCCC` (stereo not given), the growth was 54.7%.

In the case of `CC1(C)CC(=O)C(c2c(-c3ccccc3)[nH]c3[nH]c(=S)[nH]c(=O)c23)=C(O)C1`, the growth is 94.7%.

With `NCCN1CCN(c2nccc(-c3ccc4ccccc4c3)n2)CC1`, the growth is 76.9%.

For the origin of these results see PubChem BioAssay (NCI).
